Laboratory results reported in PubChem BioAssay (EPA / NIEHS).
Several values for one entry are separate records, joined by “and”; a condition that tells them apart may be missing. Equal values may be shown once. Records with an inconclusive call do not appear. More than one record can exist for a structure, and the calls need not agree. Activity calls are given as the source filed them. How the source made its calls: active means hit-call score of the fitted dose curve at least 0.9, where 1 is the maximum; inconclusive means response in the unintended direction; inactive means score below 0.9.

Columns and labels:
[1] = molecular target: Cellular tumor antigen p53 (Homo sapiens) (UniProt P04637); assay: TOX21_p53_BLA_p3_ratio: Tox21 HCT-116 p53 Agonism Beta-lactamase Assay, Ratio, Phase 3 (AID 2283596)
How it was run: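 Cells were seeded at 4000/well, rested 5 h at 37C, then dosed with DMSO compound solutions (217-fold dilution) for 16 h. CCF4-AM substrate was loaded for 2 h at room temperature, and the 460/530 nm emission ratio was fitted for gain of signal versus DMSO.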

[2] = TOX21_p53_BLA_p4_viability: Viability Assessment in the Tox21 HCT-116 p53 Agonism Beta-lactamase Assay, Phase 4 (AID 2283597);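 further: hits lower the luminescence signal meaning cytotoxicity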
How it was run: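 4000 HCT116 cells per well; 5 h attachment; compounds from DMSO, 217-fold dilution; 16 h at 37C. Then CCF4-AM, 2 h RT, followed by CellTiter-Glo, 30 min RT, luminescence. Decrease = cytotoxicity.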

[3] = molecular target: Cellular tumor antigen p53 (Homo sapiens) (UniProt P04637); assay: TOX21_p53_BLA_p5_ratio: Tox21 HCT-116 p53 Agonism Beta-lactamase Assay, Ratio, Phase 5 (AID 2283599)
How it was run: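 HCT-116 p53-bla cells (4000/well) plated 5 h, dosed with compound (217-fold DMSO dilution) for 16 h at 37 C; CCF4-AM substrate 2 h at room temperature. Activity is the 460/530 nm emission ratio (405 nm excitation), fitted in gain-of-signal direction versus DMSO.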

[4] = TOX21_p53_BLA_p5_viability: Viability Assessment in the Tox21 HCT-116 p53 Agonism Beta-lactamase Assay, Phase 5 (AID 2283600)
How it was run: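 Decreased CellTiter-Glo luminescence denotes lost viability. Exposure: 16 h at 37C, 5% CO2, with compounds from DMSO stocks diluted 217-fold in wells of 4000 cells.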

[5] = molecular target: Cellular tumor antigen p53 (Homo sapiens) (UniProt P04637); assay: TOX21_p53_BLA_p4_ratio: Tox21 HCT-116 p53 Agonism Beta-lactamase Assay, Ratio, Phase 4 (AID 2283601)
How it was run: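 HCT-116 p53 beta-lactamase reporter cells (4000/well) preincubated 5 h, then compound (217-fold dilution of DMSO stock) for 16 h at 37C. CCF4-AM substrate added 2 h at room temperature; 460/530 nm emission ratio fitted upward versus DMSO.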

Measured: AC50

Chain of Cellular tumor antigen p53 (Homo sapiens) (P04637 whole entry, looked up): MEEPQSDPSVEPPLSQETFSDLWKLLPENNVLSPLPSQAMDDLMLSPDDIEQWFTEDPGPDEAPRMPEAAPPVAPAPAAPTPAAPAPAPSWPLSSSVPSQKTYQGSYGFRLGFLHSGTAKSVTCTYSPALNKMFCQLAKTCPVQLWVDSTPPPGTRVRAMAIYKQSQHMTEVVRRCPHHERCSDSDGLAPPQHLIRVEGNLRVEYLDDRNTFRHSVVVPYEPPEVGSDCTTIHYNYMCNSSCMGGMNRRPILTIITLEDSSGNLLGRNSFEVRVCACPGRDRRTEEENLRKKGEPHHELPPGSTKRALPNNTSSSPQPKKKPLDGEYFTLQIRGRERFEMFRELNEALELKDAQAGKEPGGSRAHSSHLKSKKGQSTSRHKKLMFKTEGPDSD

CN(C)c1ccc2nc3ccc(=[N+](C)C)cc-3sc2c1
active: [1] 34.3 µM | [2] 10.8 µM | [3] 45.7 µM and 13 µM | [5] 41.2 µM and 14.4 µM and 28.4 µM
inactive: [1] | [2] | [3] | [4]

C=CCCCCCCCCO
inactive: [1] | [2] | [3] | [4] | [5]

CCCCCCCCCCCCCC(=O)OC(C)C
inactive: [1] | [2] | [3] | [4] | [5]

CC(C)(C)NC(=O)[C@H]1CC[C@H]2[C@@H]3CC[C@H]4NC(=O)C=C[C@]4(C)[C@H]3CC[C@]12C
inactive: [1] | [2]

CCCCCCCOC(=O)c1ccc(O)cc1
inactive: [1] | [2] | [3] | [4] | [5]
active: [1] 74.5 µM | [2] 51.3 µM | [3] 74.3 µM | [5] 68.3 µM

CCCCOCCOCCOC(C)=O
inactive: [1] | [2] | [3] | [4] | [5]

CC(=O)c1ccc(S(=O)(=O)NC(=O)NC2CCCCC2)cc1
inactive: [1] | [2] | [3] | [4] | [5]

CCCCCCOc1ccc(N)cc1
inactive: [1] | [2] | [3] | [4] | [5]

CCCCOCCOC(=O)COc1ccc(Cl)cc1Cl
inactive: [1] | [2] | [3] | [4]

COc1cc(C)ccc1O
inactive: [1] | [2] | [3] | [4] | [5]

C=C(C)C1CC=C(C)CC1 (stereo unspecified)
inactive: [1] | [2] | [3] | [4] | [5]

Oc1c(Cl)cc(Cl)c(Cl)c1Cl
active: [1] 17 µM and 27.1 µM | [3] 27 µM and 21.1 µM | [5] 35.5 µM and 18.8 µM
inactive: [2] | [4]

Cc1noc(NS(=O)(=O)c2ccc(N)cc2)c1C
inactive: [1] | [2] | [3] | [4] | [5]

C=CC(=O)OCCCCCCOC(=O)C=C
active: [1] 54.4 µM and 63.2 µM | [3] 42.4 µM and 63.2 µM
inactive: [2] | [4] | [5]

CC1C(C)(C)C2=C(C(=O)CCC2)C1(C)C (stereo unspecified)
inactive: [1] | [2] | [3]

C=C(C)OC(C)=O
inactive: [1] | [2] | [3] | [4] | [5]

CCCCCCCC(=O)OCC(COC(=O)CCCCCCC)OC(=O)CCCCCCC
inactive: [1] | [2] | [3] | [4] | [5]

CCCC/C=C/C=C\C=O
inactive: [1] | [2] | [3] | [4]

C=CCNCC=C
active: [1] 84.2 µM
inactive: [1] | [3] | [4] | [5]

CCCCOC(=O)C(C)CC (stereo unspecified)
inactive: [1] | [2] | [3] | [4] | [5]

COC(=O)CC(C)CCC=C(C)C (stereo unspecified)
inactive: [1] | [2] | [3] | [4]

Oc1ccc(-c2ccccc2)c(Cl)c1
inactive: [1] | [3] | [4]
active: [2] 60.8 µM | [5] 76.2 µM

C=C(C)C1CC=C(C)C(OC(C)=O)C1 (stereo unspecified)
inactive: [1]

C=C[C@@]1(C)CC(=O)[C@]2(O)[C@@]3(C)[C@@H](O)CCC(C)(C)[C@@H]3[C@H](O)[C@H](OC(C)=O)[C@@]2(C)O1
inactive: [1] | [2] | [3] | [4] | [5]
active: [2] 27.1 µM

CC(=O)OC/C=C(/C)CCC=C(C)C
inactive: [1] | [2] | [3] | [4] | [5]

CC1(C)[C@@H]2CC[C@@]1(C)C(=O)C2
inactive: [1] | [2] | [3] | [4] | [5]

CC(=O)OCC=C(C)C
inactive: [1] | [2] | [3] | [4] | [5]

CCCCC1CCC(=O)O1 (stereo unspecified)
inactive: [1] | [2] | [3] | [4] | [5]

CC(CC(C)C)=NO
inactive: [1] | [2] | [3]

CC(C)(O)Cc1ccccc1
inactive: [1] | [2] | [3]

CCCCCCC=O
inactive: [1] | [2] | [3] | [4] | [5]

C=C[Si](OCCOC)(OCCOC)OCCOC
inactive: [1] | [2] | [3] | [4]

C=CC(C)(O)CC/C=C(\C)CC (stereo unspecified)
inactive: [1] | [2] | [3]

CCCCCOC(=O)CCCCC
inactive: [1] | [2]

Cc1cccc(C(C)(C)C)c1O
inactive: [1] | [2] | [3] | [4] | [5]

CCCCCCCCCCCCCCCCCCOS(=O)(=O)O
inactive: [2] | [3] | [4] | [5]
active: [1] 86.5 µM
